Results from PubChem BioAssay AID1080 (Emory University Molecular Libraries Screening Center, 2008).
Out of some 1,300 compounds screened, about 640 (49%) were called active.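 How the source made its calls: active means cAMP induction above 50% in the main assay while under 30% in all four parallel counter assays; inactive means the rest.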 The set was probably picked from earlier hits. These entries were drawn from the full list.

Columns and labels:
[1] = cAMP induction in EP2, EP4, beta2-AR and parental cells, confirmation, counter-screen for EP2 modulator project, cell-based, five parallel assays, C6 glioma, HEK293 (AID 1080); settings: cAMP HTRF induction
[2] = biological target: Prostaglandin E2 receptor EP2 subtype (Homo sapiens) (UniProt P43116); assay: as above; settings: cAMP HTRF induction, stronger effect = higher value, screened at 20 µM (by protocol), percent of 1 uM PGE2 response, plus low (about EC15) PGE2 agonist
[3] = measured here: EP4 receptor counter-screen, percent of 1 uM PGE2 response, plus low (about EC15) PGE2 agonist
[4] = measured here: beta2 adrenergic HEK293 counter-screen
[5] = measured here: cAMP conditions counter-screen
[6] = measured here: parent C6 cells counter-screen

SMILES	cAMP induction [1, 3] [%]	cAMP induction [1, 4] [%]	cAMP induction [1, 5] [%]	cAMP induction [1, 6] [%]	cAMP induction [2]
CSc1nc2ccccc2c(=O)n1Cc1ccc(F)cc1	1.87	10	-3.28	0.81	44.6% (inactive)
FC(F)(F)c1cccc(-c2cc3ccccc3nc2N2CCCC2)c1	17.7	-13	-2.73	-3.28	52.7% (active)
CCOC(=O)c1c(C2CC2)csc1NC(=O)CSCc1c(C)noc1C	-15.3	-5.42	-2.02	2.56	48.8% (inactive)
COc1c2c(cc3occ(-c4ccc5c(c4)OCO5)c(=O)c13)OC(C)(C)C=C2	-0.877	-13.4	2.3	4.12	46.1% (inactive)
CCCCOc1ccc(-c2nnc(-c3ccco3)o2)cc1	-1.8	-7.34	3.34	3.09	50.4% (active)
O=c1[nH]c(CSc2ncc(-c3ccc(F)cc3)n2Cc2ccco2)nc2ccccc12	-12.9	-5.45	-6.27	-5.69	39.9% (inactive)
O=c1c2ccccc2c(-c2ccccc2)nn1Cc1ccccc1	1.05	4.51	-1.54	-0.867	78% (active)
CCOC(=O)C(CC)Sc1ncnc2c1nnn2-c1ccc(F)cc1 (stereo not given)	-7.74	17	0.993	2.03	50.7% (active)
CCCCCn1c(SCCC(C)C)nc2c1c(=O)[nH]c(=O)n2C	-16.3	-18.1	1.4	-0.767	59.3% (active)
NC(=O)COc1ccc(C23CC4CC(CC(C4)C2)C3)cc1	-2.42	-18.4	7.34	-0.99	64.6% (active)
O=C(Nc1ccccc1N1CCCCC1)c1cccc(F)c1	20.9	-8.46	-6.32	-1.46	54.4% (active)
